Tested on: Vero E6 infected with SARS-CoV-2
Assay: inhibition of SARS-CoV-2 cytopathic effect; higher = more antiviral protection, active = above 15
Conditions: 48 h

CN(C)CCOC(=O)COc1ccc(Cl)cc1 [meclofenoxate]
inhibition of SARS-CoV-2 cytopathic effect (1 nM): 2.47% (inactive)
inhibition of SARS-CoV-2 cytopathic effect (8.33 nM): 0.23% (inactive)
inhibition of SARS-CoV-2 cytopathic effect (100 nM): 1.17% (inactive)
inhibition of SARS-CoV-2 cytopathic effect (833.33 nM): 1.28% (inactive)
inhibition of SARS-CoV-2 cytopathic effect (10000 nM): 1.66% (inactive)

COc1ccc(-c2nc(C(=O)N3CCN(C)CC3)sc2-c2ccc(OC)cc2)cc1
inhibition of SARS-CoV-2 cytopathic effect (1 nM): -2.34% (inactive)
inhibition of SARS-CoV-2 cytopathic effect (8.33 nM): -0.77% (inactive)
inhibition of SARS-CoV-2 cytopathic effect (100 nM): -0.57% (inactive)
inhibition of SARS-CoV-2 cytopathic effect (833.33 nM): -2.37% (inactive)
inhibition of SARS-CoV-2 cytopathic effect (10000 nM): 0.19% (inactive)

CCCCNc1cc(C(=O)O)cc(S(N)(=O)=O)c1Oc1ccccc1 [bumetanide]
inhibition of SARS-CoV-2 cytopathic effect (1 nM): 0.26% (inactive)
inhibition of SARS-CoV-2 cytopathic effect (8.33 nM): 2.83% (inactive)
inhibition of SARS-CoV-2 cytopathic effect (100 nM): 0.69% (inactive)
inhibition of SARS-CoV-2 cytopathic effect (833.33 nM): 1.71% (inactive)
inhibition of SARS-CoV-2 cytopathic effect (10000 nM): 1.07% (inactive)

COc1cccc(C(=O)CCN[C@@H](C)[C@H](O)c2ccccc2)c1 [oxyfedrine]
inhibition of SARS-CoV-2 cytopathic effect (1 nM): 0.05% (inactive)
inhibition of SARS-CoV-2 cytopathic effect (8.33 nM): 1.34% (inactive)
inhibition of SARS-CoV-2 cytopathic effect (100 nM): -0.45% (inactive)
inhibition of SARS-CoV-2 cytopathic effect (833.33 nM): 0.14% (inactive)
inhibition of SARS-CoV-2 cytopathic effect (10000 nM): 1.77% (inactive)

O=c1ncn2nc(Sc3ccc(F)cc3F)ccc2c1-c1c(Cl)cccc1Cl
inhibition of SARS-CoV-2 cytopathic effect (1 nM): 1.28% (inactive)
inhibition of SARS-CoV-2 cytopathic effect (8.33 nM): -0.16% (inactive)
inhibition of SARS-CoV-2 cytopathic effect (100 nM): -1.32% (inactive)
inhibition of SARS-CoV-2 cytopathic effect (833.33 nM): 1.03% (inactive)
inhibition of SARS-CoV-2 cytopathic effect (10000 nM): 1.38% (inactive)

CNC[C@H](O)[C@@H](O)[C@H](O)[C@H](O)CO [meglumine]
inhibition of SARS-CoV-2 cytopathic effect (1 nM): -10% (inactive)
inhibition of SARS-CoV-2 cytopathic effect (8.33 nM): -10.3% (inactive)
inhibition of SARS-CoV-2 cytopathic effect (100 nM): -6.44% (inactive)
inhibition of SARS-CoV-2 cytopathic effect (833.33 nM): -11.4% (inactive)
inhibition of SARS-CoV-2 cytopathic effect (10000 nM): -10.1% (inactive)

CCc1cc(Cl)c(OC)c(C(=O)NC[C@@H]2CCCN2CC)c1O [eticlopride]
inhibition of SARS-CoV-2 cytopathic effect (1 nM): -0.43% (inactive)
inhibition of SARS-CoV-2 cytopathic effect (8.33 nM): -0.67% (inactive)
inhibition of SARS-CoV-2 cytopathic effect (100 nM): 1.17% (inactive)
inhibition of SARS-CoV-2 cytopathic effect (833.33 nM): 0.92% (inactive)
inhibition of SARS-CoV-2 cytopathic effect (10000 nM): 3.78% (inactive)

CS(=O)(=O)c1ccc(-c2cnc(N)c(C(=O)Nc3ccccc3)n2)cc1
inhibition of SARS-CoV-2 cytopathic effect (1 nM): 1.3% (inactive)
inhibition of SARS-CoV-2 cytopathic effect (8.33 nM): -2.14% (inactive)
inhibition of SARS-CoV-2 cytopathic effect (100 nM): 1.58% (inactive)
inhibition of SARS-CoV-2 cytopathic effect (833.33 nM): 0.67% (inactive)
inhibition of SARS-CoV-2 cytopathic effect (10000 nM): 2.65% (inactive)

CO/N=C(\C(=O)N[C@@H]1C(=O)N2C(C(=O)O)=CCS[C@H]12)c1csc(N)n1 [ceftizoxim]
inhibition of SARS-CoV-2 cytopathic effect (1 nM): -1.24% (inactive)
inhibition of SARS-CoV-2 cytopathic effect (8.33 nM): -13.2% (inactive)
inhibition of SARS-CoV-2 cytopathic effect (100 nM): -0.8% (inactive)
inhibition of SARS-CoV-2 cytopathic effect (833.33 nM): 0.85% (inactive)
inhibition of SARS-CoV-2 cytopathic effect (10000 nM): 0.82% (inactive)

C[C@@H](NCCCc1cccc(C(F)(F)F)c1)c1cccc2ccccc12 [cinacalcet]
inhibition of SARS-CoV-2 cytopathic effect (1 nM): 1.8% (inactive)
inhibition of SARS-CoV-2 cytopathic effect (8.33 nM): 2.9% (inactive)
inhibition of SARS-CoV-2 cytopathic effect (100 nM): 0.77% (inactive)
inhibition of SARS-CoV-2 cytopathic effect (833.33 nM): -2.27% (inactive)
inhibition of SARS-CoV-2 cytopathic effect (10000 nM): -3.52% (inactive)

COc1cc2ncnc(Sc3nnc(C)s3)c2cc1OC
inhibition of SARS-CoV-2 cytopathic effect (1 nM): -1.42% (inactive)
inhibition of SARS-CoV-2 cytopathic effect (8.33 nM): 0.72% (inactive)
inhibition of SARS-CoV-2 cytopathic effect (100 nM): 3.01% (inactive)
inhibition of SARS-CoV-2 cytopathic effect (833.33 nM): 1.54% (inactive)
inhibition of SARS-CoV-2 cytopathic effect (10000 nM): 24.4% (active)

COC[C@@H](NC(C)=O)C(=O)NCc1ccccc1 [Lacosamide]
inhibition of SARS-CoV-2 cytopathic effect (1 nM): -11.7% (inactive)
inhibition of SARS-CoV-2 cytopathic effect (8.33 nM): -10.6% (inactive)
inhibition of SARS-CoV-2 cytopathic effect (100 nM): -8.79% (inactive)
inhibition of SARS-CoV-2 cytopathic effect (833.33 nM): -10.4% (inactive)
inhibition of SARS-CoV-2 cytopathic effect (10000 nM): -12.7% (inactive)

Cc1cc2c(cc1C(F)(F)F)N(C(=O)Nc1ccc(Oc3cccnc3C)nc1)CC2
inhibition of SARS-CoV-2 cytopathic effect (1 nM): 0.45% (inactive)
inhibition of SARS-CoV-2 cytopathic effect (8.33 nM): 0.15% (inactive)
inhibition of SARS-CoV-2 cytopathic effect (100 nM): -0.25% (inactive)
inhibition of SARS-CoV-2 cytopathic effect (833.33 nM): 0.74% (inactive)
inhibition of SARS-CoV-2 cytopathic effect (10000 nM): -2.31% (inactive)

CC[N+](C)(CC)CCOC(=O)C(O)(c1ccccc1)C1CCCCC1 (stereo not given) [oxyphenonium]
inhibition of SARS-CoV-2 cytopathic effect (1 nM): -1.8% (inactive)
inhibition of SARS-CoV-2 cytopathic effect (8.33 nM): -1.33% (inactive)
inhibition of SARS-CoV-2 cytopathic effect (100 nM): -2.81% (inactive)
inhibition of SARS-CoV-2 cytopathic effect (833.33 nM): 0.58% (inactive)
inhibition of SARS-CoV-2 cytopathic effect (10000 nM): -1.5% (inactive)

CCC(CC)COC(=O)[C@H](C)N[P@](=O)(OC[C@H]1O[C@@](C#N)(c2ccc3c(N)ncnn23)[C@H](O)[C@@H]1O)Oc1ccccc1 [Remdesivir]
inhibition of SARS-CoV-2 cytopathic effect (1 nM): -0.54% (inactive)
inhibition of SARS-CoV-2 cytopathic effect (8.33 nM): 1.32% (inactive)
inhibition of SARS-CoV-2 cytopathic effect (100 nM): 1.51% (inactive)
inhibition of SARS-CoV-2 cytopathic effect (833.33 nM): 0.56% (inactive)
inhibition of SARS-CoV-2 cytopathic effect (10000 nM): 9.79% (inactive)

O=C(OCC(O)CO)c1ccccc1Nc1ccnc2c(C(F)(F)F)cccc12 (stereo not given) [floctafenine]
inhibition of SARS-CoV-2 cytopathic effect (1 nM): 0.71% (inactive)
inhibition of SARS-CoV-2 cytopathic effect (8.33 nM): 6.76% (inactive)
inhibition of SARS-CoV-2 cytopathic effect (100 nM): 1.82% (inactive)
inhibition of SARS-CoV-2 cytopathic effect (833.33 nM): 3.08% (inactive)
inhibition of SARS-CoV-2 cytopathic effect (10000 nM): 3.04% (inactive)

CCN(CC)CCOCCOC(=O)C1(c2ccccc2)CCCC1 [carbetapentane]
inhibition of SARS-CoV-2 cytopathic effect (1 nM): -0.34% (inactive)
inhibition of SARS-CoV-2 cytopathic effect (8.33 nM): 0.73% (inactive)
inhibition of SARS-CoV-2 cytopathic effect (100 nM): 1.1% (inactive)
inhibition of SARS-CoV-2 cytopathic effect (833.33 nM): 1.39% (inactive)
inhibition of SARS-CoV-2 cytopathic effect (10000 nM): 0.95% (inactive)

CNc1nc(C)nc(N[C@H]2CCC[C@@H](C(=O)NCc3ccc(C#N)cc3C(F)(F)F)C2)n1
inhibition of SARS-CoV-2 cytopathic effect (1 nM): 1.51% (inactive)
inhibition of SARS-CoV-2 cytopathic effect (8.33 nM): -1.43% (inactive)
inhibition of SARS-CoV-2 cytopathic effect (100 nM): -0.92% (inactive)
inhibition of SARS-CoV-2 cytopathic effect (833.33 nM): -0.12% (inactive)
inhibition of SARS-CoV-2 cytopathic effect (10000 nM): -2.39% (inactive)

Cc1ccc(CCCO)c(NCc2ccc3nc(NCCCN4CCOCC4)n(Cc4nc(C)ccc4O)c3c2)c1
inhibition of SARS-CoV-2 cytopathic effect (1 nM): 0.48% (inactive)
inhibition of SARS-CoV-2 cytopathic effect (8.33 nM): -0.28% (inactive)
inhibition of SARS-CoV-2 cytopathic effect (100 nM): -0.6% (inactive)
inhibition of SARS-CoV-2 cytopathic effect (833.33 nM): -1.09% (inactive)
inhibition of SARS-CoV-2 cytopathic effect (10000 nM): -1.76% (inactive)

Reference: the supplement of paper PMC13380429
